# Values joined by “and” are separate entries in the source; they are usually repeats but may differ in a detail not shown here. Identical values can stand only once. Results filed as inconclusive are left out. A call without a number means that no potency is given here. Active and inactive are the calls of the source. The call rests on the fitted dose curve; in most records, active means well fitted cell-killing curve with a large enough effect in the repeat runs; inconclusive means weak or mixed curves, or effect the other way; inactive means no such curve, though single readings can be large or run the other way.
# Assay: qHTS assay to identify small molecule antagonists of the glucocorticoid receptor (GR) signaling pathway - cell viability counter screen (AID 720693); further: nearly all actives have a fitted effect of over 55% in size
# Settings: GR-bla HeLa viability, CellTiter-Glo luminescence, 18 h, with 5 nM dexamethasone present; series mostly up to 58.5 µM
# Description: National Center for Advancing Translational Sciences [NCATS]
# NIH Chemical Genomics Center [NCGC]
# U.S. Environmental Protection Agency [EPA]
# National Institutes of Environmental Health Sciences [NIEHS]
# National Toxicology Program [NTP]
# U.S. Food and Drug Administration [FDA]
# The Glucocorticoid receptor (GR) is one of the members of the nuclear receptor family of ligand-dependent transcription factors. GR plays a critical role in carbohydrate, protein and lipid metabolisms and programmed cell death. CellSensor GR-bla HeLa cell line (Invitrogen) contains a beta-lactamase reporter gene under the control of the glucocorticoid response element stably integrated into HeLa cells, a cervical cancer cell line that expresses glucocorticoid receptor. The activation of the reporter gene under culture conditions can be detected by fluorescence intensity. This cell line has been used to screen the Tox21 10K compound library and to identify the compounds that inhibit the GR signaling. The cytotoxicity of the Tox21 compound library against the GR-bla HeLa cell line was tested in parallel by measuring the cell viability using CellTiter-Glo assay in the same wells.
# Tox21 Assay Protocol Summary:
# The GR-bla HeLa cells were dispensed at 1500 cells/5 ul/well in 1536-well black wall/clear bottom plates using a Multidrop Combi (ThermoFisher Scientific, Waltham, MA) dispenser. After the assay plates were incubated at a 37 C/5% CO2 incubator for 4 hours, 23 nL of compounds dissolved in DMSO, positive controls or DMSO only was transferred to the assay plate by a pintool station (Kalypsys, San Diego, CA), followed by addition of 1 uL of dexamethasone (5 nM, final concentration in the well). The plates were incubated at 37 C for 18 hours. After 1 uL of LiveBLAzerTM B/G FRET substrate was added using a Flying Reagent Dispenser (Aurora Discovery, San Diego, CA), the plates were incubated at room temperature (RT) for 2 hours, and fluorescence intensity was measured by an Envision plate reader (PerkinElmer, Shelton, CT). After measurement of bla assay, 3 ul CellTiter-Glo (Promega, Madison, WI) was added to measure the cytotoxicity and the plates were then incubated at RT for 30 min. The luminescence was measured using a ViewLux (Perkin Elmer) plate reader.
# Potency means the concentration at half of the fitted maximal effect.
row,Compound,Potency
1,COCCOc1cc2cc(C(=O)NC3CCN(C(C)C)CC3)n(CC(=O)Nc3ccc(Cl)cn3)c2cn1,inactive
2,O=c1[nH]c2ccccc2n1CCCN1CCN(C(c2ccccc2)c2ccccc2)CC1,inactive
3,O=C(O)c1cc(N=Nc2ccc([N+](=O)[O-])cc2)ccc1O,21.5 µM (active)
4,CC(C)OC(=O)C(O)(CC(=O)O)CC(=O)O,inactive
5,CCCCNS(=O)(=O)c1ccc(C)cc1,inactive
6,CC(N=C(NC#N)Nc1ccncc1)C(C)(C)C (stereo not given),inactive
7,CCCCC/C=C\C/C=C\CCCCCCCC(=O)O,inactive
8,Cc1cc(C(C)(C)C)c(O)c(C)c1Cn1c(=O)n(Cc2c(C)cc(C(C)(C)C)c(O)c2C)c(=O)n(Cc2c(C)cc(C(C)(C)C)c(O)c2C)c1=O,inactive
9,Cc1cc(=O)oc2cc(O)cc(O)c12,inactive
10,Nc1nc2c(ncn2COCCO)c(=O)[nH]1,inactive
11,Cc1ccc(N/N=c2\c(=O)cc/c(=N\Nc3ccc(S(=O)(=O)O)cc3)c2=O)c(C)c1,inactive
12,Nc1ccc(NCCO)c([N+](=O)[O-])c1,inactive
13,Nc1ccc(Oc2ccc(Cl)cc2)cc1,inactive
14,O=C(Nc1ccc2c(O)c(N=Nc3ccc(N=Nc4ccc(S(=O)(=O)O)cc4)cc3)c(S(=O)(=O)O)cc2c1)c1ccccc1,inactive
15,CC(C)Cn1cnc2c(N)nc3ccccc3c21,inactive
16,CC1=Nc2ccccc2C1(C)C,inactive
17,CCCCCCCCCCC[C@@H](C[C@@H]1OC(=O)[C@H]1CCCCCC)OC(=O)[C@H](CC(C)C)NC=O,inactive
18,CC(C)(C)NSc1nc2ccccc2s1,inactive
19,O=C(O)CN(CCN(CC(=O)O)CC(=O)O)CC(=O)O,inactive
20,CNc1ccc([N+](=O)[O-])cc1,inactive

row,Compound,Potency
1,C=CC(C)(CCC=C(C)C)OC=O (stereo not given),inactive
2,Nc1cc(Cl)c(O)c(Cl)c1,inactive
3,CCCCCCCCCCCCCCCC[N+](C)(C)CC,13.4 µM (active) and 17.4 µM (active)
4,COc1cc(C)ccc1O,inactive
5,C[Si](Cl)(c1ccccc1)c1ccccc1,inactive
6,COc1ccc(NC(=O)CC(C)=O)cc1,inactive
7,CC(C)(c1cc(Br)c(OCC(Br)CBr)c(Br)c1)c1cc(Br)c(OCC(Br)CBr)c(Br)c1 (stereo not given),inactive
8,Cc1c(C)c([N+](=O)[O-])c(C(C)(C)C)c([N+](=O)[O-])c1C,inactive
9,CCCCCCCCCCCCOCCOCCOCCOCCOCCOCCOCCOCCOCCO,23.9 µM (active)
10,CN1CCN(Cc2cc(-c3ccc4[nH]c(=O)oc4c3)co2)[C@@H](c2ccc(F)cc2)C1,inactive
11,O=C(O)c1cc(=O)c2ccccc2o1,inactive
12,Cc1c(F)c(N2CCNC(C)C2)cc2c1c(=O)c(C(=O)O)cn2C1CC1 (stereo not given),inactive
13,O=C1CCc2ccc(OCCCCN3CCN(c4cccc(Cl)c4Cl)CC3)cc2N1,inactive
14,Sc1nc2ccccc2s1,inactive
15,Cc1ccc(C(=O)O)cc1,inactive
16,C=CCn1c(=O)n(CC=C)c(=O)n(CC=C)c1=O,inactive
17,O=S(=O)(O)c1ccc(Nc2nc(Nc3ccc(/C=C/c4ccc(Nc5nc(Nc6ccc(S(=O)(=O)O)cc6)nc(N(CCO)CCO)n5)cc4S(=O)(=O)O)c(S(=O)(=O)O)c3)nc(N(CCO)CCO)n2)cc1,inactive
18,Nc1ccc(C(=O)O)c(O)c1,inactive
19,CCC(C)n1ncn(-c2ccc(N3CCN(c4ccc(OC[C@H]5CO[C@](Cn6cncn6)(c6ccc(Cl)cc6Cl)O5)cc4)CC3)cc2)c1=O (stereo not given in full),inactive
20,CCCCCCCC,inactive

# Source: PubChem BioAssay (Tox21)
